Most compounds without a hit are left out; they make up all but 19% or so of the library.
TDP1 cell noCPT – qHTS for Inhibitors of human tyrosyl-DNA phosphodiesterase 1 (TDP1): qHTS in cells in absence of CPT | DT40 Tdp1-/- hTDP1 cells, no CPT, ATP luminescence, 48 h | Potency, µM (series often up to 46.2 µM), most hits filed as inhibitors | actives 15% (n = 420,000) | AID 686978, 2013; also: nearly all actives have a fitted effect of over 55% in size
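Cells were dispensed at 400 per well, compounds added by pin tool, plates incubated ≥48 hr at 37 °C, then CellTiter-Glo added for 30 min at room temperature before luminescence reading. Line: DT40 Tdp1-/- complemented with hTDP1; camptothecin omitted.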
IL-1B inflam inh – inflammasome signaling inhibition, IL-1 beta readout; THP-1 LPS/ATP IL-1B secretion, AlphaLISA, 16 h; hits give low values; activity change, % at 57.5 µM; actives 4.7% (n = 360,000); AID 743279; in the data active = activity change below about -50%; inconclusive = mostly about -30% to -49%
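THP-1 cells pretreated 1 hr with compounds (up to 57.5 uM final), then stimulated with LPS (250 ng/mL final) plus ATP (1.25 mM final); secreted IL-1B measured by AlphaLISA after 16 hr, decreased signal indicating inhibition.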
DT40 TDP1 CPT – DT40-hTDP1 cell growth loss with CPT. chicken DT40 Tdp1-/-;hTDP1 cells + 20 nM CPT, ATP luminescence, 48 h. Potency, µM (highest dose often 46.2 µM), actives largely listed as inhibitors. actives 12% (n = 420,000); also: nearly all actives have a fitted effect of over 55% in size
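Cell growth measured by CellTiter-Glo luminescence after a minimum 48 h, 37 C compound exposure with 20 nM CPT in Tdp1-knockout DT40 cells stably expressing hTDP1, seeded 400/well; qHTS titration format.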
HT1080 IDH1KD tx – HT-1080 IDH1 knockdown cell toxicity (counter line). HT-1080 IDH1 knockdown viability, ATP luminescence, 48 h. Potency, µM (highest dose often 46.1 µM), hits mostly cytotoxic. actives 2% (n = 360,000)
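Using the IDH1-knockdown HT-1080 line run in the same batch and compound series as the NT line, viability after 48 h at 37 °C was determined by CellTiter-Glo luminescence and expressed as % activity.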
HT1080NT lethal – kills 2HG-producing HT-1080-NT fibrosarcoma cells; actives 1.6% (n = 360,000); HT-1080-NT fibrosarcoma viability, CellTiter-Glo ATP luminescence, 48 h; Potency, µM (highest dose often 46.1 µM), usual class: cytotoxic;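 also: NT is the 2HG producing partner of a matched IDH1 knockdown line; nearly all actives have a fitted effect of over 55% in size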
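Compounds were tested in concentration-response format on HT-1080-NT cells for 48 hours at 37 degrees C. Cell viability came from CellTiter-Glo luminescence; curves were classified by r2, response magnitude and activity.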
Each line names hits and unclear results; the compound was inactive in the other large screens. Unless noted, calls follow the shape of the dose curve; as a rule, active = well fitted curve in the direction sought with a large enough effect; inconclusive = small, poorly fitted or top-dose-only effect, or another doubt; inactive = no such curve, though single readings can be large; an effect the other way counts as inactive or inconclusive.

CC(C)OC(=O)/C(C#N)=C/c1cn(Cc2ccccc2)c2ccccc12	TDP1 cell noCPT inconclusive, DT40 TDP1 CPT inconclusive
CCC(OC(=O)C(C)N1C(=O)C(=O)c2ccccc21)C(=O)Nc1ccccc1OC (configuration not stated)	TDP1 cell noCPT 5.8µM, DT40 TDP1 CPT 4.6µM
CC1=CC(=O)C(C(C)C)=C/C1=N/OS(=O)(=O)c1ccccc1	TDP1 cell noCPT 0.58µM, IL-1B inflam inh -101, DT40 TDP1 CPT 0.58µM, HT1080 IDH1KD tx 5.8µM, HT1080NT lethal 8.2µM
Cc1ccc2c(c1)/C(=C/c1ccccc1F)C(=O)N2	TDP1 cell noCPT inconclusive, DT40 TDP1 CPT inconclusive
CN(CCN1CCOCC1)C(=O)c1cc(COc2ccc(F)c(F)c2)on1	none
CN(Cc1ccccc1)C(=O)c1ccc(NC(=O)Cc2cccc(NC(=O)C3CCCN(C(=O)CCc4ccccc4)C3)c2)cc1 (configuration not stated)	TDP1 cell noCPT inconclusive, DT40 TDP1 CPT inconclusive
CN(CCc1ccccc1)C(=O)c1ccc(NC(=O)Cc2ccc(NC(=O)C3CCN(C(=O)C4CC4)CC3)cc2)cc1	TDP1 cell noCPT inconclusive, IL-1B inflam inh -56.1, DT40 TDP1 CPT 23.1µM
CCn1c2ccccc2c2cc(NC(=O)N3CCCCC3)ccc21	TDP1 cell noCPT 23.1µM, IL-1B inflam inh inconclusive, DT40 TDP1 CPT 18.4µM, HT1080 IDH1KD tx inconclusive
CCOC(=O)C1ON2CCCCC2C1(O)C(F)(F)F (configuration not stated)	none
Cn1cc(Br)c(NS(=O)(=O)c2ccc(Cl)s2)n1	none
Nc1nc(-c2ccc(Cl)cc2)nn1C(=O)c1cccs1	DT40 TDP1 CPT inconclusive
COc1ccc(/C=C/C(=O)OCC(=O)N2c3ccccc3CC2C)cc1OC (configuration not stated)	none
Cc1ccc(S(=O)(=O)N2CCC3(CC2)OCCN3S(=O)(=O)c2c(C)cc(C)cc2C)cc1	TDP1 cell noCPT 16µM, DT40 TDP1 CPT 26µM
CCOC(=O)CSc1nc2cc3c(cc2c(=O)n1CCCC(=O)NCCc1ccc(OC)c(OC)c1)OCO3	TDP1 cell noCPT 13µM, DT40 TDP1 CPT inconclusive (no result: IL-1B inflam inh, HT1080 IDH1KD tx, HT1080NT lethal)
O=C(Nc1ccc(OC(F)(F)F)cc1)C1CCCN(S(=O)(=O)c2cccnc2)C1 (configuration not stated)	TDP1 cell noCPT 13µM, DT40 TDP1 CPT 18µM, HT1080 IDH1KD tx inconclusive
Cn1c(=O)c2c(ncn2Cc2ccccc2)n(C)c1=O	DT40 TDP1 CPT inconclusive
CCC(=O)N1CCc2cc(S(=O)(=O)CCC(=O)N3CCN(c4ccc(C(C)=O)cc4)CC3)ccc21	TDP1 cell noCPT 7.3µM, DT40 TDP1 CPT 18µM
N#CC(=C(O)CN1CCN(c2ccccc2F)CC1)c1nc(-c2ccc(Cl)cc2)cs1	none
O=C(NC12CC3CC(CC(C3)C1)C2)N(Cc1ccccc1)Cc1ccncc1	TDP1 cell noCPT 18µM, DT40 TDP1 CPT 13µM
CCCOc1ccc(CNC(=O)c2oc3ccc4c(c3c2C)C(=O)CC(C)(CC)O4)cc1 (configuration not stated)	TDP1 cell noCPT 16µM, DT40 TDP1 CPT 16µM (no result: IL-1B inflam inh, HT1080 IDH1KD tx, HT1080NT lethal)
CCCc1ccc(C(C)NC(=O)c2cnccn2)cc1 (configuration not stated)	TDP1 cell noCPT 23.1µM, DT40 TDP1 CPT inconclusive
COc1ccccc1N/C(=N/S(=O)(=O)c1ccc(Cl)cc1)c1ccccc1	TDP1 cell noCPT inconclusive
COc1ccc(C(=O)COC(=O)c2cc(=O)c3ccccc3o2)cc1	none
COc1ccc(/C=N/OCC(=O)Nn2c(C)nc3ccccc3c2=O)cc1	DT40 TDP1 CPT inconclusive
Cc1c2cnn(-c3ccccc3)c(=O)c2c(C)n1CCCC(=O)Nc1ccc(F)cc1F	TDP1 cell noCPT 16µM, DT40 TDP1 CPT inconclusive (no result: IL-1B inflam inh, HT1080 IDH1KD tx, HT1080NT lethal)
Cc1nn(CC(=O)NCCCN2CCC(Cc3ccccc3)CC2)c(=O)c2cc(-c3ccccc3)nn12	TDP1 cell noCPT 18µM, DT40 TDP1 CPT 18µM
CC1=C(C(=O)Nc2ccc(C)cc2C)C(c2ccc(O)cc2)n2nnnc2N1 (configuration not stated)	TDP1 cell noCPT inconclusive (no result: IL-1B inflam inh, HT1080 IDH1KD tx, HT1080NT lethal)
COc1cccc(-c2ccc(C#N)c(SCC(=O)NCc3ccco3)n2)c1	none
O=C1c2ccccc2C(=O)N1CCCc1cn(C[C@H]2CC[C@@H]([C@@H]3CC[C@H](Cn4cc(CCCN5C(=O)c6ccccc6C5=O)nn4)O3)O2)nn1	none
Cc1ccccc1C(=O)N(C)[C@H]1C[C@H]2c3[nH]c4ccccc4c3CCN2C(=O)[C@H]1[C@H](C)O	TDP1 cell noCPT 21µM, DT40 TDP1 CPT inconclusive

Bioassay records from PubChem BioAssay.
